Laboratory results taken from PubChem BioAssay (NCATS).
Inconclusive results are not listed. Active and inactive are the calls of the source. The call rests on the fitted dose curve; in most records, active means well fitted cell-killing curve with a large enough effect; inconclusive means small, poorly fitted or top-dose-only effect, or effect the other way; inactive means flat fitted curve, though single readings scatter.

Legend:
Assay in all cases: Primary qHTS to identify gynecologic anti-cancer compounds using libraries of approved drugs and bioactive compounds (AID 1345084); further: nearly all actives have a fitted effect of over 55% in size
Details in all cases: Gynecologic cancer cell panel viability, ATPlite luminescence, 48 h; series mostly up to 57.5 µM
OV90 = test system: OV90
Procedure, shortened: (§1)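 In this quantitative HTS, cell killing is estimated from loss of ATP-dependent luciferase light. Cells see five compound concentrations over a 48 h exposure.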

PA-1 = test system: PA-1
Procedure, shortened: as §1

Tov-21-G = test system: Tov-21-G
Procedure, shortened: as §1

Tov112D = test system: Tov112D
Procedure, shortened: as §1

Measured: Potency

Cc1c(C)c(NCC(=O)N(C)C2CCN(Cc3ccc(C(N)=O)cc3)CC2)c(C)c(C)c1N
inactive: all assays above

CCCCOc1nc(N)c2c(n1)N(Cc1cccc(CN3CCCC3)c1)CC(=O)N2
inactive: all assays above

Cn1cc(-c2c[nH]c3ncnc(N4CCOCC4)c23)cn1
inactive: all assays above

C=C1C2(C)CC3C4(C)C=CC(=O)OC(C)(C)C4CCC3(C)C1(C(=O)OC)C(=O)C(C)(O)C2=O (configuration not stated)
inactive: all assays above

C[C@@H]1C[C@H]2OC(=O)[C@@]3(C)CCC[C@](C)(C23)[C@@]1(O)CCC1=CC(=O)OC1O (some centres not stated)
inactive: all assays above

FC(F)(F)c1nnc2c(Sc3ccccc3)nc3ccc(Cl)cc3n12
inactive: all assays above

C=CCc1ccc(O[C@@H]2O[C@H](CO)[C@@H](O)[C@H](O)[C@H]2O)c(O[C@@H]2O[C@H](CO)[C@@H](O)[C@H](O)[C@H]2O)c1
inactive: all assays above

C=C1CC23CC1CCC2C12OC(=O)C(C)(C(O)C(O)C1O)C2C3C(=O)O (configuration not stated)
inactive: all assays above

COc1ccc(C2(O)c3c(ccc4c3OC(C)(CCC=C(C)C)C=C4)NC(=O)C2OC)cc1 (configuration not stated)
inactive: all assays above

CC/C=C/C=C/C1(C)OC(CC(CO)OC)=CC1=O (configuration not stated)
inactive: all assays above

O=C(/C=C/c1ccc(O)cc1)OC[C@H]1O[C@H](O[C@@]2(CO)O[C@@H](CO)[C@H](O)[C@H]2O)[C@H](O)[C@@H](O)[C@@H]1O
inactive: all assays above

COc1cc(Nc2ccc([N+](=O)[O-])cc2C(=O)O)cc2ccccc12
inactive: all assays above

H-DPPDPDRFYGMM-NH2
inactive: all assays above

CC(CCc1ccc(O)cc1)O[C@@H]1O[C@H](CO[C@@H]2OC(CO)[C@H](O)[C@H]2O)[C@@H](O)[C@H](O)[C@H]1O (some centres not stated)
inactive: all assays above

CC1C2=CC(=O)OC2(O)CC2C1C(OC(=O)c1ccccc1)C(OC(=O)c1ccccc1)C1(O)C2(C)CCC(O)C1(C)C(=O)O (configuration not stated)
inactive: all assays above

O=C(OC[C@H]1O[C@H](O[C@H]2CO[C@H](CO)[C@@H](O)[C@@H]2O)[C@H](O)[C@@H](O)[C@H]1O)c1ccccc1
inactive: all assays above

CCCC(C(=O)O)c1c(C)nc2ccc(Cl)cc2c1-c1ccccc1 (configuration not stated)
inactive: all assays above

COc1ccc(C(=O)CC(=O)O)c2c1C=CC(C)(C)O2
inactive: all assays above

CC(=O)OC1CC(=O)C2(C)C3CC4=C(OC(C)CC4=O)OC3(C)CCC2C1(C)C (configuration not stated)
inactive: all assays above

CC(=O)O[C@@H]1C(O)C[C@@]2(C)C(CC[C@@H](C)C23Cc2c(O)cc4c(c2O3)CNC4=O)C1(C)C (some centres not stated)
inactive: all assays above

CC(O)C1NC(=O)C2CCCN2C1=O (configuration not stated)
inactive: all assays above

C/C=C/C=C/C=C/C(=O)O[C@@H]1[C@@H](OC)C2=C(C(=O)N(C(CCC(=O)O)C(=O)O)C2)[C@@]2(C)CCCC(C)(C)[C@H]12 (some centres not stated)
inactive: all assays above

C=C[C@@](C)(CCC=C(C)C)O[C@@H]1O[C@H](CO[C@@H]2OC[C@H](O)[C@H](O)[C@H]2O)[C@@H](O)[C@H](O)[C@H]1O
inactive: all assays above

Cc1c(Cc2ccc3ccccc3n2)c2cc(F)ccc2n1CC(=O)O
inactive: all assays above

COC1OC(=O)C2=C1C1(C)CCCC(C)(C)C1CC2O (configuration not stated)
inactive: all assays above

COc1ccc(OC)c(C2C(C#N)=C(N)Oc3n[nH]c(-c4ccc5ccccc5c4)c32)c1 (configuration not stated)
inactive: all assays above

COc1cc(/C=C/C(=O)OCC2OC(OC3(CO)OC(CO)C(O)C3O)C(O)C(O)C2O)ccc1O (configuration not stated)
inactive: all assays above

CCOC(=O)C(CCc1ccccc1)NC1CCCN2CCCC(C(=O)O)N2C1=O (configuration not stated)
inactive: all assays above
